The source made the active and inactive calls. How the source made its calls: active means hit-call score of the fitted dose curve at least 0.9, where 1 is the maximum; inactive means score below 0.9.

The nature of this assay: Tanguay_ZF_120hpf_DP24: Oregon State University Tanguay Lab 24 Hour Post-fertilization zebrafish Assay for Delayed Development (AID 2284390). Here is the method: Tanguay_ZF_120hpf is a whole embryo, multiplexed endpoint assay using zebrafish larvae exposed for 120 hours post fertilization on a 96-well plate.Tanguay_ZF_120hpf_DP24 is […] measured or calculated from the Tanguay_ZF_120hpf assay. It is designed to make measurements of zebrafish development as detected with brightfield microscopy of developing zebrafish embryos.Data from the assay component Tanguay_ZF_120hpf_DP24 was analyzed into 1 assay endpoints. This assay endpoint, Tanguay_ZF_120hpf_DP24, was analyzed in the positive analysis fitting direction relative to DMSO as the negative control and baseline of activity. Using a type of morphology reporter, gain-of-signal activity can be used to understand changes in developmentals as they relate to the whole embryo. To generalize the intended target to other relatable targets, this assay endpoint is annotated to the zebrafish development intended target family, where the subfamily is embryonic morphogenesis.
Zebrafish husbandry: Tropical 5D wild-type adult zebrafish were housed in at an approximate density of 1000 per 100 gallon tank at the Sinnhuber Aquatic Research Laboratory, Oregon State University, Corvallis, OR. Each tank was kept at standard laboratory conditions of 28C on a 14-h light/10-h dark photoperiod in fish water consisting of reverse osmosis water supplemented with a commercially available salt (Instant Ocean). Spawning funnels were placed into the tanks the night prior, and embryos were collected and staged. To increase bioavailability, the chorion was enzymatically removed using pronase (63.6mg/ml, >/= 3.5U/mg, Sigma-Aldrich: P5147) at 4 hours post fertilization (hpf) using a custom automated dechorionator.Chemical exposures: Six hpf dechorionated embryos were placed 1 embryo per well in a 96-well plate prefilled with 90 ul of EM using automated embryo placement systems (AEPS). Ten microliters of each row of dilution plate 2 was added to 2 exposure plates. The final DMSO concentration used was 0.64% (vol/vol). Thirty-two embryos were also exposed to 5uM trimethyltin chloride (positive control). Plates were sealed to prevent evaporation and foil covered to reduce light exposure and kept in a 28C incubator. Embryos were statically exposed until 120 hpf. At 24 hpf, embryos were assessed for photomotor response using a custom photomotor response analysis tool (PRAT) and for developmental toxicity endpoints (MO24: mortality at 24 hpf, DP: developmental progression, SM: spontaneous movement, and NC: notochord distortion). At 120 hpf, locomotor activity was measured using Viewpoint Zebralab and assessed for 13 endpoints. Zebrafish acquisition and analysis program (ZAAP), a custom program designed to inventory, acquire, and manage zebrafish data, was used to collect developmental endpoints as either present or absent (i.e., binary responses were recorded). If mortality occurred for an embryo (at either 24 or 120 hpf), the non-mortality endpoints were not measured.
For `OCC(F)(F)C(F)(F)C(F)(F)C(F)(F)C(F)(F)C(F)(F)CO`, the result was inactive.

For the compound `CN(C(=O)C(F)(F)C(F)(F)C(F)(F)F)[Si](C)(C)C`, the result was inactive.

Turning to `C=CC(=O)OCC(F)(F)C(F)(F)C(F)(F)C(F)(F)C(F)(F)C(F)(F)C(F)(F)C(F)F`, the compound was called inactive.

Regarding `COC(F)(C(F)F)C(F)(F)F` (configuration not stated), the result was inactive.

In the case of `C[Si](Cl)(Cl)CCC(F)(F)C(F)(F)C(F)(F)C(F)(F)C(F)(F)C(F)(F)F`, the compound was classed as inactive.

As to `O=S(=O)(OCC(F)(F)F)C(F)(F)C(F)(F)C(F)(F)C(F)(F)F`, the call was inactive.

In the case of `OCC(O)CC(F)(F)C(F)(F)C(F)(F)C(F)(F)C(F)(F)C(F)(F)C(F)(F)C(F)(F)F` (configuration not stated), the outcome was inactive.

Regarding `O=S(=O)(Cl)C(F)(F)C(F)(F)C(F)(F)C(F)(F)C(F)(F)C(F)(F)C(F)(F)C(F)(F)F`, the compound was called inactive.

With `O=C(O)CCC(F)(F)C(F)(F)C(F)(F)C(F)(F)C(F)(F)C(F)(F)C(F)(F)F`, the compound was called inactive.

In the case of `OC(O)C(F)(F)C(F)(F)F`, the call was inactive.

With `O=S(=O)(O)CCC(F)(F)C(F)(F)C(F)(F)C(F)(F)F`, the call was inactive.

Regarding `CCOC(=O)CC(=O)C(F)(F)C(F)(F)F`, the result was inactive.

`NC(=O)C(F)(F)C(F)(F)C(F)(F)F`: the compound was called inactive.

With `CO[Si](C)(CCC(F)(F)C(F)(F)C(F)(F)C(F)(F)C(F)(F)C(F)(F)F)OC`, the call was inactive.

For `C=CC(=O)OCCC(F)(F)C(F)(F)C(F)(F)C(F)(F)F`, the compound was classed as inactive.

As to `OCCCC(F)(F)C(F)(F)C(F)(F)C(F)(F)C(F)(F)C(F)(F)C(F)(F)C(F)(F)F`, the call was inactive.

Consider `NC(=O)C(F)(F)C(F)(F)C(F)(F)C(F)(F)C(N)=O`, for which the call was inactive.

In the case of `NC(=O)C(F)(F)C(F)(F)C(F)(F)C(F)(F)C(F)(F)C(F)(F)C(F)(F)F`, the compound was classed as inactive.

As for `O=S(=O)(O)CCC(F)(F)C(F)(F)C(F)(F)C(F)(F)C(F)(F)C(F)(F)C(F)(F)C(F)(F)F`, the AC50 (in general, the concentration at which the activity in the assay is half-maximal) was 79.2 µM (active).

For the compound `NS(=O)(=O)C(F)(F)C(F)(F)C(F)(F)C(F)(F)C(F)(F)C(F)(F)F`, the AC50 was 57.6 µM (active).

For `NC(=O)C(F)(F)C(F)(F)C(F)(F)C(F)F`, the outcome was inactive.

In the case of `C=CC(=O)OCC(F)(F)C(F)(F)C(F)(F)COC(=O)C=C`, the AC50 is 14.1 µM (active).

`FC(F)(F)C(F)(F)C(F)(F)CC1CO1` (configuration not stated): the compound was called inactive.

Regarding `FC(F)(F)C(F)(F)C(F)(F)C(F)(F)C(F)(F)C(F)(F)C(F)(F)CCI`, the compound was classed as inactive.

For the compound `O=C(O)C(F)(F)C(F)(F)C(F)(F)OC(F)(F)F`, the compound was classed as inactive.

As for `OCC(F)(F)C(F)(F)C(F)(F)CO`, the call was inactive.

In the case of `OCCCCC(F)(F)C(F)(F)C(F)(F)C(F)(F)F`, the call was inactive.

In the case of `O=C(O)CCC(F)(F)C(F)(F)C(F)(F)F`, the call was inactive.

On to `O=C(O)C(F)(F)C(F)(F)C(F)(F)OC(F)(C(F)(F)F)C(F)(F)F`, for which the outcome was inactive.

As to `O=C(O)C(F)(F)C(F)(F)C(F)(F)C(=O)O`, the compound was called inactive.

Consider `CCN(CCO)S(=O)(=O)C(F)(F)C(F)(F)C(F)(F)C(F)(F)C(F)(F)C(F)(F)C(F)(F)C(F)(F)F`, for which the outcome was inactive.

In the case of `OCC(O)CC(F)(F)C(F)(F)C(F)(F)C(F)(F)F` (configuration not stated), the outcome was inactive.

`NC(O)(C(F)(F)F)C(F)(F)F`: the call was inactive.

On to `O=C(F)C1(F)C(F)(F)C(F)(F)C(F)(F)C(F)(F)C1(F)F`, for which the compound was classed as inactive.

`CNS(=O)(=O)C(F)(F)C(F)(F)C(F)(F)C(F)(F)C(F)(F)C(F)(F)C(F)(F)C(F)(F)F`: the compound was called inactive.

As for `OCC(F)(F)C(F)(F)C(F)(F)C(F)(F)C(F)(F)C(F)(F)C(F)(F)C(F)(F)CO`, the compound was classed as inactive.

For `FC(F)(F)C(F)(F)C(F)(F)C(F)(F)C(F)(F)C(F)(F)CC[Si](Cl)(Cl)Cl`, the compound was called inactive.

The values above are taken from PubChem BioAssay (EPA / NIEHS).
